Results on 20 molecules are retold here after PubChem BioAssay (NCI).

About 79,000 compounds went through this panel and 15% of them were active in at least one assay; those are over-represented in the sample as a whole. Values without a mark were called inactive. Active and inactive are the calls of the source. Cut-off read from the data, not from the text of the source: active = growth inhibition above about 70%; inactive = the rest.

Test [1] can be described thus: NCI Yeast Anticancer Drug Screen. Data for the rad50 strain (AID 155).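 Note: 0% = growth of vehicle-only cultures of the same strain.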 The following applies: S. cerevisiae rad50 strain growth inhibition; at 50.0 µM; active compounds read high. Summed up:
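Compounds were tested on a yeast strain with an engineered DNA damage repair alteration; the reported value is growth inhibition normalised to vehicle treatment.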

The nature of test [2]: NCI Yeast Anticancer Drug Screen. Data for the mec2-1 strain (AID 157). The following applies: S. cerevisiae mec2-1 strain, at 50.0 µM, active compounds read high. Summed up:
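Strain: mec2-1 (DNA repair/cell cycle alteration). Compound exposure, then growth measured; inhibition expressed relative to vehicle.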

The nature of test [3]: NCI Yeast Anticancer Drug Screen. Data for the sgs1 mgt1 strain (AID 161).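 Note: 0% = growth of cultures given vehicle only.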 The following applies: S. cerevisiae sgs1 mgt1 strain, at 50.0 µM, active compounds read high. Summed up:
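Read-out: growth inhibition vs vehicle controls. Cells: mutant yeast strain deficient in DNA damage repair.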

Test [4] is described as follows: NCI Yeast Anticancer Drug Screen. Data for the cln2 rad14 strain (AID 165).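 Note: 0% = growth equal to vehicle treated cultures.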 The following applies: S. cerevisiae cln2 rad14 strain, at 50.0 µM, active compounds read high. Summed up: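 Compounds are applied to the cln2 rad14 yeast strain, and growth is then compared with that of vehicle-treated cultures to give inhibition.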
Test [5] can be described thus: NCI Yeast Anticancer Drug Screen. Data for the bub3 strain (AID 167). The following applies: S. cerevisiae bub3 mutant strain, at 50.0 µM, active compounds read high. Summed up:
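Growth of a checkpoint-deficient yeast mutant is measured after compound exposure. Values represent inhibition relative to vehicle.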

Test [6] in a line: NCI Yeast Anticancer Drug Screen. Data for the mlh1 rad18 strain (AID 175). Conditions: S. cerevisiae mlh1 rad18 strain growth inhibition; at 50.0 µM; active compounds read high. Summed up:
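Read-out is yeast growth inhibition, calculated against vehicle-only controls. The compound was applied to a strain engineered with DNA damage repair alterations.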

`COc1cc(/C=C/C(=O)NCCCCN)ccc1O`: the growth inhibition in test [1] is 19.6%; in test [2], 8.9%; in test [3] it was 21.8%; in test [4] it was 9.6%; in test [5], 13%; in test [6] it was 19.7%.

Regarding `CCCC(O)CO` (stereo not given), the growth inhibition in test [1] is 5.55%; in test [2] it was 1.9%; in test [3], 0.15%; in test [4], -0.6%; in test [5], -0.5%; in test [6], 40.2%.

`COC(=O)c1ccccc1NC(=O)C1CCCCC1=O` (stereo not given): the growth inhibition in test [1] is 1.55%; in test [2], -1.2%; in test [3], -0.1%; in test [4], -21.5%; in test [5], 12.3%; in test [6], 0.6%.

In the case of `COc1ccc(Cc2ccc3c(c2)OCO3)cc1C`, the growth inhibition is -12.1% in test [1]; -14.2% in test [2]; 9.7% in test [3]; -9.55% in test [4]; 6.45% in test [5]; -3.95% in test [6].

As for `COC(=O)C1(CC(=O)c2ccccc2)NC(=S)NC(=O)C1C#N` (stereo not given), the growth inhibition in test [1] was 1.85%; in test [2], -13.9%; in test [3], -24.4%; in test [4], -15.8%; in test [5], -33.5%; in test [6], -3.35%.

For `CC1CC(C2=CC=CCS2)=Nc2ccccc2S1` (stereo not given), the growth inhibition was -8.25% in test [1]; -16.2% in test [2]; 33.5% in test [3]; 19.9% in test [4]; 5.3% in test [5]; 18.8% in test [6].

`O=C(C[n+]1ccccc1)c1ccc([N+](=O)[O-])cc1`: the growth inhibition in test [1] is -3.35%; in test [2] it was -2.2%; in test [3] it was -4.45%; in test [4], -30.1%; in test [5], -6.7%; in test [6] it was 38.7%.

Consider `COc1ccc2cc3[n+](cc2c1O)CCc1cc2c(cc1-3)OCO2`, for which the growth inhibition in test [1] was 6.75%; in test [2], -22.8%; in test [3] it was 19%; in test [4], 20.6%; in test [5], 22.2%; in test [6], 22.9%.

With `COc1ccc(OC)c(C(=O)C2=C(c3cc(OC)ccc3OC)CCC2)c1`, the growth inhibition in test [1] was 7.3%; in test [2] it was 38.4%; in test [3], 33.2%; in test [4] it was 2.1%; in test [5] it was 44.4%; in test [6] it was 28.4%.

`COC(=O)C1=CON2C3CC4CC(C3)CC(C4)C12C` (stereo not given): the growth inhibition in test [1] is -2%; in test [2] it was -30.6%; in test [3], -8.95%; in test [4], -14.2%; in test [5], -18.4%; in test [6], -5.9%.

On to `CC1(C)C(CBr)=[N+]([O-])C(C)(C)N1O`, for which the growth inhibition in test [1] was 4.8%; in test [2] it was -0.6%; in test [3] it was -15.2%; in test [4], 13.6%; in test [5], -12.9%; in test [6], 21.6%.

Take `OC12c3ccccc3C1(N1CCOCC1)CCCCC21OCCCO1` (stereo not given): the growth inhibition in test [1] was 12.7%; in test [2], -11.2%; in test [3], -17.6%; in test [4], 10.1%; in test [5], -23.5%; in test [6], -5.15%.

Regarding `CCOC(CN=Cc1ccc2c(c1)Sc1ccccc1O2)OCC`, the growth inhibition in test [1] is 73.1% (active); in test [2], 46.1%; in test [3], 88.2% (active); in test [4], 55.2%; in test [5] it was 64.8%; in test [6] it was 89.5% (active).

With `c1ccc2[nH]c(-c3nc4ccccc4s3)cc2c1`, the growth inhibition in test [1] is -3.75%; in test [2], -4.45%; in test [3] it was 0.05%; in test [4], -60.1%; in test [5], -12%; in test [6], 1.25%.

Take `CC(C)(C)OC(=O)C1/C(=C/CO)CN1C(=O)OC(C)(C)C` (stereo not given): the growth inhibition in test [1] was -17.9%; in test [2] it was -36.2%; in test [3] it was -12.2%; in test [4], 7.4%; in test [5], -12.1%; in test [6], -28.9%.

As for `CC(=O)N[C@]1(C)CCC2C[C@H]1C(C)=NC2(C)C`, the growth inhibition in test [1] was -5.55%; in test [2] it was 4.05%; in test [3], -2.5%; in test [4] it was 12.2%; in test [5], 1.3%; in test [6], -14.4%.

On to `Nc1nnnn1C(=O)NCCCl`, for which the growth inhibition in test [1] was -6.55%; in test [2], 0.6%; in test [3], -6.45%; in test [4], -24.8%; in test [5], -20.4%; in test [6], -5.25%.

For the molecule `CC(O)COc1ccc(C(C)(C)C)cc1` (stereo not given), the growth inhibition in test [1] is 3.25%; in test [2], -4.2%; in test [3], -2.45%; in test [4] it was -13%; in test [5] it was 10.8%; in test [6] it was 2.6%.

Take `CCCCCCCCCCCCCCCCCC1=Nc2cc(C)c(C)cc2NC(=O)C1`: the growth inhibition in test [1] was -21.7%; in test [2], -31.6%; in test [3], -30.1%; in test [4], 7.35%; in test [5], -12.8%; in test [6], -8.1%.

As to `CC(=O)Nc1cc(C(C)=O)ccc1C(C)=O`, the growth inhibition was -5.8% in test [1]; -6.2% in test [2]; 6% in test [3]; 2.35% in test [4]; -0.5% in test [5]; 12.7% in test [6].
